Results on eight sequences are retold here after PMC7862700, “An all-to-all approach to the identification of sequence-specific readers for epigenetic DNA modifications on cytosine”.

Holding throughout (assay): DAPPL (digital affinity profiling via proximity ligation, sequencing); 10 mM Tris-HCl pH 7.5, 50 mM NaCl, 1 mM DTT, 4% glycerol, room temperature, 30 min; GST-TFs on glutathione beads, 16-mer random dsDNA library, 0.1% formaldehyde crosslink after washing; high values mean tight binding
Holding throughout (conditions): protein: recombinant; tags: N-terminal GST; dsDNA, one strand shown

The target of one test is T1, ERF (Homo sapiens, UniProt P50548 1-548).
T1 sequence: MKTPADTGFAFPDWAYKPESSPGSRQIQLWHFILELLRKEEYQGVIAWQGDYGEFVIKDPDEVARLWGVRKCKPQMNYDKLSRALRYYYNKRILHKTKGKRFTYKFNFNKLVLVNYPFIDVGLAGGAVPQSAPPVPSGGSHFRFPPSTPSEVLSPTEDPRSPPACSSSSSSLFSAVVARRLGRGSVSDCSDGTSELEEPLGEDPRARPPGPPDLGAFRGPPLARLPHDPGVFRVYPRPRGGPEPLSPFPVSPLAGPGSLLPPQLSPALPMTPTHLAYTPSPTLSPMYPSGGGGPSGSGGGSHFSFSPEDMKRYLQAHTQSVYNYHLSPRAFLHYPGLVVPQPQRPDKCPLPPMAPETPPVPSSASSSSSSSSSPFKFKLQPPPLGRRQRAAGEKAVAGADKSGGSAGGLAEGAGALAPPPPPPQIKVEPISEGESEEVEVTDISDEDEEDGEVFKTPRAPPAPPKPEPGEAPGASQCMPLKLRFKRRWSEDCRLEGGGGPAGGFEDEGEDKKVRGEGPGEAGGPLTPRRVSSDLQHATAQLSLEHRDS
The procedure, abridged:
(§1)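 Pools were built from human transcription factors expressed in yeast as GST fusions, captured on glutathione beads and DNA-barcoded, along with a tag-only sample. Incubation with 200 nmole of a 16-mer random double-stranded DNA library lasted 30 min at room temperature in Tris/NaCl/DTT/glycerol buffer, and was followed by washing, 0.1% formaldehyde crosslinking, proximity ligation, PCR amplification and Illumina NextSeq500 sequencing. Binding signal is the quotient of each hexamer's read frequency for a factor and its frequency for the tag-only sample.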

The target of a further test is T2, ETV3L (Homo sapiens, UniProt Q6ZN32 1-361).
T2 sequence: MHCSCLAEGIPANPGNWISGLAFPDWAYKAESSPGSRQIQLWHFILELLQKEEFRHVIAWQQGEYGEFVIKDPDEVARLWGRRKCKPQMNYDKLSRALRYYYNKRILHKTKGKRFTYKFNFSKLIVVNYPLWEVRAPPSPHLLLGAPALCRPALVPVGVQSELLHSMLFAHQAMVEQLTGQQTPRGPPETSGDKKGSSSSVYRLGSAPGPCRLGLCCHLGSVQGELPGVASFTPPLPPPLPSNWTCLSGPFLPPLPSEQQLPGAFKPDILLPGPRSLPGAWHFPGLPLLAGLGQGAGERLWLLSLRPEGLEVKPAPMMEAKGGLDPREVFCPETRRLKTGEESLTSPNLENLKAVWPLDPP
The procedure, abridged:
as §1

In the next test the target is T3, ETS2 (Homo sapiens, UniProt P15036 1-469).
T3 sequence: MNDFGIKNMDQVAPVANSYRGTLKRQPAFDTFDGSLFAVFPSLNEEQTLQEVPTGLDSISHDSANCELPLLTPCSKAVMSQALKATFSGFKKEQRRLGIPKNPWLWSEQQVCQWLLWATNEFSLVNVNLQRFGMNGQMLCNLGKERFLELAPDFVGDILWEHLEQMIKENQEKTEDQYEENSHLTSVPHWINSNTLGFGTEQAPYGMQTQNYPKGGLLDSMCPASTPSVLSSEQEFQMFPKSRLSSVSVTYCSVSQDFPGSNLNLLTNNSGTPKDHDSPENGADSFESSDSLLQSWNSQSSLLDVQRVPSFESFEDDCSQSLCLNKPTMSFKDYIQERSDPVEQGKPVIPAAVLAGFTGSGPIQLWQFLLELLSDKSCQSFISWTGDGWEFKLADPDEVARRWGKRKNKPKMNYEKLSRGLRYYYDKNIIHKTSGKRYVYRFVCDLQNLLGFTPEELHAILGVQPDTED
The method in brief:
as §1

The target of the next test is T4, SPDEF (Homo sapiens, UniProt O95238 1-335).
T4 sequence: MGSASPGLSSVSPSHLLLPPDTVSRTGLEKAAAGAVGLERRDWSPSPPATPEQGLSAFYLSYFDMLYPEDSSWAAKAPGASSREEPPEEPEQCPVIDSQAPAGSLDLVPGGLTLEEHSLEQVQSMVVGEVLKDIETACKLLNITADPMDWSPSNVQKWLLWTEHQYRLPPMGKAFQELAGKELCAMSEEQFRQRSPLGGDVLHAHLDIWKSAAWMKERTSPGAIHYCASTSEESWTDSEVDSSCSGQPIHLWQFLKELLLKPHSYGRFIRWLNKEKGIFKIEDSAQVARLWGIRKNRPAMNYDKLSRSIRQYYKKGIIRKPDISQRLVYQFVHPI
The method in brief:
as §1

Another test addresses T5, ETV7 (Homo sapiens, UniProt Q9Y603 1-341).
T5 sequence: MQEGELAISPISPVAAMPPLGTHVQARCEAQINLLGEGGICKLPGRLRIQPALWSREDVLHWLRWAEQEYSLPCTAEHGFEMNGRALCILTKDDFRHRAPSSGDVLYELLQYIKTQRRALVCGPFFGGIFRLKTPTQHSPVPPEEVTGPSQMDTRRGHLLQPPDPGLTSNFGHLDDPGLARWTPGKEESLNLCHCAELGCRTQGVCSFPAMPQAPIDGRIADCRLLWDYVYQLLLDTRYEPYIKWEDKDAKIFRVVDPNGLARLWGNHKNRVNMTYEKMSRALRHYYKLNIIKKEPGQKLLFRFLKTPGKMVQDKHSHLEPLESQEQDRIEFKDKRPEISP
The procedure, abridged:
as §1

The next test addresses T6, ELF5 (Homo sapiens, UniProt Q9UKW6-2 1-255).
T6 sequence: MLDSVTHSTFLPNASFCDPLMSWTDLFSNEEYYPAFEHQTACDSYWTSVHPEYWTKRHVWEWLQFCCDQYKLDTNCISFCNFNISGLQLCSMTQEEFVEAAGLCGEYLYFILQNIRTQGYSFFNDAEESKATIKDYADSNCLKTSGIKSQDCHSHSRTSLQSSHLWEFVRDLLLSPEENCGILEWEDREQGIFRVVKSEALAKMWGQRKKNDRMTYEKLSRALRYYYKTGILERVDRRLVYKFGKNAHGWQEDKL
The procedure, abridged: as §1

In another test the target is T7, ETV3 (Homo sapiens, UniProt P41162-2 1-143).
T7 sequence: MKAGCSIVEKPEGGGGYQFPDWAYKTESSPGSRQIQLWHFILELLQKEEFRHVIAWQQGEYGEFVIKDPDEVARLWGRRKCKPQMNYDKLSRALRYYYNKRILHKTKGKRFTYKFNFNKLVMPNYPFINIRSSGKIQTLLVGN
The method in brief:
as §1

The target in the next test is ETV6 (Homo sapiens, UniProt P41212 1-452). The procedure, abridged:
as §1

Chain of ETV6 (P41212 whole entry): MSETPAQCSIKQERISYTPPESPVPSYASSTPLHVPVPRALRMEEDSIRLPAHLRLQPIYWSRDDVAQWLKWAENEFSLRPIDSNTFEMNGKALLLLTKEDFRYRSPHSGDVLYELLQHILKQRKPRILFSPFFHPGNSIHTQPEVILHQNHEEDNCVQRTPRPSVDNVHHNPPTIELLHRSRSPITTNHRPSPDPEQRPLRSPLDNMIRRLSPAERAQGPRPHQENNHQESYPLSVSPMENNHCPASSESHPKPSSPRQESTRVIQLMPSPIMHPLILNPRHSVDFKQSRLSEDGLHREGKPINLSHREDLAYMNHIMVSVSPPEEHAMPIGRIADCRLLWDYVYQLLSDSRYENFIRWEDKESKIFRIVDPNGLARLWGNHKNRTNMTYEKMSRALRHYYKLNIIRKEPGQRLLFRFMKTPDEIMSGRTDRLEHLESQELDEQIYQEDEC

Turning to ACCATA, the binding signal was 1.15 fold enrichment (6-mer frequency, TF over GST control) with ERF; 1.25 fold enrichment (6-mer frequency, TF over GST control) with ETV3L; 1.17 fold enrichment (6-mer frequency, TF over GST control) with ETS2; 1.17 fold enrichment (6-mer frequency, TF over GST control) with SPDEF; 1.11 fold enrichment (6-mer frequency, TF over GST control) with ETV7; 1.15 fold enrichment (6-mer frequency, TF over GST control) with ELF5. Further, the binding signal in the test with ETV3 is 1.19 fold enrichment (6-mer frequency, TF over GST control); with ETV6 it was 1.16 fold enrichment (6-mer frequency, TF over GST control).

Take GAAGTT: the binding signal was 1.47 fold enrichment (6-mer frequency, TF over GST control) with ERF; 1.64 fold enrichment (6-mer frequency, TF over GST control) with ETV3L; 1.71 fold enrichment (6-mer frequency, TF over GST control) in the test with ETS2; 1.56 fold enrichment (6-mer frequency, TF over GST control) with SPDEF; 1.65 fold enrichment (6-mer frequency, TF over GST control) with ETV7; 2 fold enrichment (6-mer frequency, TF over GST control) in the test with ELF5. Further, the binding signal is 1.7 fold enrichment (6-mer frequency, TF over GST control) with ETV3 and 1.93 fold enrichment (6-mer frequency, TF over GST control) with ETV6.

For the sequence TAACCA, the binding signal with ERF was 1.1 fold enrichment (6-mer frequency, TF over GST control); with ETV3L, 1.13 fold enrichment (6-mer frequency, TF over GST control); with ETS2, 1.12 fold enrichment (6-mer frequency, TF over GST control); with SPDEF it was 1.05 fold enrichment (6-mer frequency, TF over GST control); with ETV7, 1.09 fold enrichment (6-mer frequency, TF over GST control); in the test with ELF5 it was 1.09 fold enrichment (6-mer frequency, TF over GST control). In addition, the binding signal in the test with ETV3 is 1.13 fold enrichment (6-mer frequency, TF over GST control); with ETV6, 1.04 fold enrichment (6-mer frequency, TF over GST control).

For the sequence TGTACT, the binding signal in the test with ERF is 1.11 fold enrichment (6-mer frequency, TF over GST control); in the test with ETV3L, 1.26 fold enrichment (6-mer frequency, TF over GST control); with ETS2, 1.27 fold enrichment (6-mer frequency, TF over GST control); in the test with SPDEF, 1.71 fold enrichment (6-mer frequency, TF over GST control); with ETV7 it was 1.24 fold enrichment (6-mer frequency, TF over GST control); with ELF5, 1.37 fold enrichment (6-mer frequency, TF over GST control). Besides, the binding signal with ETV3 is 1.22 fold enrichment (6-mer frequency, TF over GST control); with ETV6, 1.28 fold enrichment (6-mer frequency, TF over GST control).

Consider TGTTGA, for which the binding signal with ERF was 1.13 fold enrichment (6-mer frequency, TF over GST control); with ETV3L, 1.17 fold enrichment (6-mer frequency, TF over GST control); with ETS2, 1.11 fold enrichment (6-mer frequency, TF over GST control); with SPDEF it was 1.23 fold enrichment (6-mer frequency, TF over GST control); with ETV7 it was 1.18 fold enrichment (6-mer frequency, TF over GST control); in the test with ELF5, 1.08 fold enrichment (6-mer frequency, TF over GST control). For the same sequence, the binding signal was 1.11 fold enrichment (6-mer frequency, TF over GST control) with ETV3 and 1.01 fold enrichment (6-mer frequency, TF over GST control) with ETV6.

For the sequence GGTCCC, the binding signal was 1.18 fold enrichment (6-mer frequency, TF over GST control) in the test with ERF; 1.25 fold enrichment (6-mer frequency, TF over GST control) with ETV3L; 1.12 fold enrichment (6-mer frequency, TF over GST control) with ETS2; 1.29 fold enrichment (6-mer frequency, TF over GST control) with SPDEF; 1.15 fold enrichment (6-mer frequency, TF over GST control) in the test with ETV7; 1.13 fold enrichment (6-mer frequency, TF over GST control) with ELF5. The binding signal is 1.2 fold enrichment (6-mer frequency, TF over GST control) in the test with ETV3 and 1.09 fold enrichment (6-mer frequency, TF over GST control) in the test with ETV6.

For the sequence TGGTAT, the binding signal is 1.34 fold enrichment (6-mer frequency, TF over GST control) with ERF; 1.37 fold enrichment (6-mer frequency, TF over GST control) in the test with ETV3L; 1.33 fold enrichment (6-mer frequency, TF over GST control) in the test with ETS2; 1.42 fold enrichment (6-mer frequency, TF over GST control) with SPDEF; 1.35 fold enrichment (6-mer frequency, TF over GST control) with ETV7; 1.37 fold enrichment (6-mer frequency, TF over GST control) in the test with ELF5. In addition, the binding signal with ETV3 was 1.28 fold enrichment (6-mer frequency, TF over GST control); with ETV6, 1.31 fold enrichment (6-mer frequency, TF over GST control).

CGACCT: the binding signal was 1.47 fold enrichment (6-mer frequency, TF over GST control) with ERF; 1.75 fold enrichment (6-mer frequency, TF over GST control) with ETV3L; 1.41 fold enrichment (6-mer frequency, TF over GST control) with ETS2; 1.44 fold enrichment (6-mer frequency, TF over GST control) with SPDEF; 1.54 fold enrichment (6-mer frequency, TF over GST control) with ETV7; 1.58 fold enrichment (6-mer frequency, TF over GST control) with ELF5. The binding signal was 1.53 fold enrichment (6-mer frequency, TF over GST control) with ETV3 and 1.5 fold enrichment (6-mer frequency, TF over GST control) with ETV6.
